Screening results (PubChem BioAssay)
An excerpt weighted towards active compounds, which were near 21% of everything screened.
CHX counter: Cycloheximide Counterscreen for Small Molecule Inhibitors of Shiga Toxin; cell reporter, cycloheximide protein synthesis inhibition counterscreen; max response, %; 300,000 compounds, 12% hits; in the data active = max response mostly above about 13%, no sharp cut-off; inactive = mostly below about 14%; note: read at 38.3 µM for the half of the compounds with a filed dose; 0% is about no effect
Sm TGR inh: qHTS Assay for the Inhibitors of Schistosoma Mansoni Peroxiredoxins; Potency, µM (doses to about 114 µM), without a hit: top-dose activity change, negative = inhibition, hits mostly inhibitors; AID 485364, 2010; 360,000 compounds, 3% hits; Schistosoma mansoni thioredoxin glutathione reductase (TGR), Q962Y6; purified TGR, DTNB reduction, TNB absorbance 405 nm; note: potency is the fitted concentration of half-maximal effect; % is set by controls: 0 for no effect and ±100 for the full control effect; nearly all actives have a fitted effect of over 60% in size
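TGR 20 nM + NADPH 100 uM (dispensed conc.), cpd preinc 15 min RT; start with NADPH (500 uM addition) then DTNB (15 mM addition). Kinetic TNB absorbance, 405 nm filter. Four-parameter Hill fit across titration.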
Pf growth 96h: Primary qHTS for delayed death inhibitors of the malarial parasite plastid, 96 hour incubation; P. falciparum luciferase reporter growth, 96 h; Potency, µM (doses to about 28.7 µM), inactives show at the top dose activity change, negative = inhibition, actives largely listed as inhibitors; 320,000 compounds, 6.9% hits; AID 504834, 2011; note: potency is the fitted concentration of half-maximal effect; % is set by controls: 0 for no effect and ±100 for the full control effect
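Plates of compound plus infected erythrocytes (2% hematocrit, 0.05% parasitemia final) incubate 96 hours, 37 C, 5% CO2. Detection reagent added; reduced luminescence from the parasites' luciferase reporter flags inhibition.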
NS1 inh: qHTS Assay for Inhibitors of Influenza NS1 Protein Function | Potency, µM (top dose mostly 46.1 µM), for the others: at the highest dose activity, positive = more growth | 270,000 compounds, 0.4% hits; calls by dose curve; note: potency is the fitted concentration of half-maximal effect; actives are rising curves; nearly all actives have a fitted effect of over 50% in size
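S. cerevisiae expressing influenza A NS1, grown in glucose, washed, then diluted 1:100 into pH 6.0 -URA galactose medium with 23 nl compound. Growth recovery read as OD600; NS1-free strain serves as control.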
Shiga inhibitor: A qHTS for Small Molecule Inhibitors of Shiga Toxin; Vero cells, Shiga toxin protein synthesis inhibition reporter; inhibition, % at 38.7 µM; 290,000 compounds, 9.2% hits; in the data active = inhibition mostly above about 28%, no sharp cut-off; inactive = mostly below about 43%; note: 0% is about no effect
Pf growth 48h: Primary qHTS for delayed death inhibitors of the malarial parasite plastid, 48 hour incubation; P. falciparum luciferase growth in erythrocytes, 48 h; Potency, µM (titrated, usually from 28.7 µM), without a hit: top-dose activity change, negative = inhibition, most hits filed as inhibitors; 310,000 compounds, 5.9% hits; AID 504832, 2011; note: potency is the fitted concentration of half-maximal effect; % is set by controls: 0 for no effect and ±100 for the full control effect
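Luciferase-expressing parasites in RBCs, 2% Hct / 0.1% parasitemia final; RPMI 1640 + 0.5% Albumax; 37 C, 5% CO2, one generation; luminescence read-out, lower signal = inhibition.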
* hit, by the source's call; ? = inconclusive; . = not tested or not shown. Unless noted, calls come from the whole dose curve; as a rule, active = well fitted curve in the direction sought with a large enough effect; inconclusive = small, poorly fitted or top-dose-only effect, or another doubt; inactive = no such curve, though single readings can be large; an effect the other way counts as inactive or inconclusive.

SMILES | CHX counter | Sm TGR inh | Pf growth 96h | NS1 inh | Shiga inhibitor | Pf growth 48h
Cc1nn(-c2ccccc2)c2nc(C3CC3)cc(C(=O)Nc3cccc(F)c3)c12 | . | 5% | . | . | . | .
Cc1ccc(C2NNC(=O)C2NC(=O)c2ccccc2)cc1 (stereo not drawn) | 39* | -18% | 87% | -1% | 33* | .
COc1ccc2cc(C(N)=O)c(=Nc3ccccc3)oc2c1 | 4 | 0% | ? | . | 24 | 74%
COc1ccc(N2CCN(Cc3nc4cc(Cl)ccc4c(=O)[nH]3)CC2)cc1 | -2 | 2% | 14% | 1% | -16 | 9%
CC(C)c1nnc(NC(=O)CC(C)c2ccccc2)s1 (stereo not drawn) | 13 | 75% | -20% | 17% | 18 | 32%
O=C(Cn1ncc2c([nH]c3ccccc32)c1=O)Nc1ccc(CN2CCCCC2)cc1 | 10 | -7% | 22% | -15% | -3 | ?
Cc1ccc(C(=O)C(C)N(C(=O)c2ccc(Cl)cc2Cl)N2C(=O)CCCC2=O)cc1 (stereo not drawn) | -2 | . | 12µM* | 3% | -9 | 2%
Cc1ccc(C)c(NC(=O)CSc2nc(C)cs2)c1 | . | -8% | ? | . | . | -17%
CCC1CCCCN1C(=O)CSc1nnc(-c2ccc3c(c2)OCCO3)o1 (stereo not drawn) | 27* | -1% | ? | -39% | 28 | ?
COc1ccccc1N(C)S(=O)(=O)c1ccc(C(=O)Nc2nccs2)cc1 | . | 0% | ? | . | . | 15µM*
CCn1c(SCC(=O)Nc2nccs2)nnc1-c1ccc(C)cc1 | -2 | -18% | 2% | 4% | 18 | -13%
C/C(=C/C(=O)N1CCc2ccccc21)C(=O)O | -3 | 21% | ? | 15% | 5 | -10%
O=C(CCc1ccccc1)N/N=C/c1cccc([N+](=O)[O-])c1 | 10 | 5% | ? | -1% | 22 | -21%
Cc1nc(CCNC(=O)CC2C(=O)NCCN2Cc2ccoc2)nc2c1CCCC2 (stereo not drawn) | -1 | 28µM* | ? | -3% | -1 | 22%
C=CCNC(=O)COC(=O)c1cccnc1Nc1ccccc1F | 12 | 1% | 118% | . | 25 | 51%
O=C(N/N=C/c1cccnc1)c1cccc(NC(=O)c2cccc(Br)c2)c1 | 14 | 0% | -15% | 10% | 11 | -23%
O=C1N/C(=C/c2ccc(Br)s2)C(=O)N1c1ccccc1 | 16* | . | -20% | -5% | 65* | 38%
Cc1csc(NC(=O)c2ccc(C)c([N+](=O)[O-])c2)n1 | 42* | -15% | ? | 9% | 45 | 282%
CCN(CC)CC(=O)N1CCCC(N2CCN(c3cccc(C(F)(F)F)c3)CC2)C1 (stereo not drawn) | 6 | 3% | 9.3µM* | 7% | 9 | 2%
O=C(NCCCc1ccccc1)Nc1cccc(Cl)c1 | 35* | 8% | 11% | -57% | 24* | ?
O=C(Cn1c(O)c(/C=C2\C=Nc3ccc(Br)cc32)sc1=O)N1CCCC1 | -1 | -11% | 12µM* | ? | 14 | .
O=C(N/N=C/c1c[nH]c2ccccc12)c1cc(-c2cccc3ccccc23)n[nH]1 | 19* | -10% | -9% | 19% | 27 | 1%
CCc1ccc(NC(=O)Cn2cccc2)cc1 | 25* | -3% | ? | . | 66 | 36%
C=CCSc1nnc(-c2nnc(SCC=C)n2-c2ccccc2)n1-c1ccccc1 | 6 | -1% | 6.6µM* | 1% | -10 | ?
O=C(CN1C(=O)NC2(CCCC2)C1=O)NCCc1ccc(Cl)cc1Cl | . | 3% | 2% | . | . | -8%
CCOc1ccc(Nc2nc3c(c(=O)[nH]2)CCC3)cc1 | -4 | -8% | ? | -14% | -7 | ?
O=C(Nc1nc(-c2ccccn2)cs1)c1ccccc1-n1cnnn1 | 10* | 4% | 1.7µM* | -11% | 6 | ?
